This is a sample that favours compounds with a hit; in the whole collection about 12% have one here.
Sfp PPTase inh: Sfp phosphopantetheinyl transferase inhibition; Q9F4F7; Biochemical Sfp PPTase activity, qHTS; Potency, µM, inactives show largest response in the series, negative = inhibition, most hits filed as inhibitors; 310,000 compounds, 3.5% hits;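 further: the enzyme is Sfp with the accession as filed and its product quenches rhodamine fluorescence; 0% = enzyme reaction without inhibitor and -100% = no enzyme wells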
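Fluorescence-quenching assay with 15 nM Sfp, 5 uM rhodamine-CoA and 12.5 uM BHQ-2-labelled ybbR peptide in pH 7.6 Hepes/MgCl2 buffer. Enzyme was pre-incubated with compound for 15 min at room temperature. Rate was taken from the 30-min fluorescence change (525/598 nm).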
G9a inh: inhibitors of human histone lysine methyltransferase G9a; Q96KQ7; G9a H3K9 monomethylation, AlphaScreen, 2 h; Potency, µM (titrated, usually from 102 µM), for inactives: top-dose activity, negative = inhibition, most hits filed as inhibitors; 350,000 compounds, 8.8% hits; AID 504332; further: on the % scale 0 is the no-effect control and ±100 the full control effect; nearly all actives have a fitted effect of over 75% in size
Target sequence (Q96KQ7 913-1193 limits assumed): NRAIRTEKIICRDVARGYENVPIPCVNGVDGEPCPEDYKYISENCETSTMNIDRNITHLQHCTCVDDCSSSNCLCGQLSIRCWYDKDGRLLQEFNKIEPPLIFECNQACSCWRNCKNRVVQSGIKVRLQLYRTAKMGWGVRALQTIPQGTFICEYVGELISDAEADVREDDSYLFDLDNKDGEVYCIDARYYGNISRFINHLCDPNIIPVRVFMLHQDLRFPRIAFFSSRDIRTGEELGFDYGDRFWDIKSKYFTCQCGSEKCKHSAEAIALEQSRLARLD
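AlphaScreen detection with an anti-monomethyl H3K9 antibody quantified product after a 2 h room-temperature reaction containing 500 nM biotinylated H3K9 peptide, 20 µM SAM and 20 nM enzyme, which had been preincubated 15 min with compound.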
HP1b chromo inh: HP1-beta chromodomain-methylated histone interaction inhibition | P83916 | AlphaScreen HP1-beta / biotin-H3K9me3 peptide binding | Potency, µM (series often up to 114 µM), inactives show at the highest dose activity change, negative = inhibition, most hits filed as inhibitors | 390,000 compounds, 0.56% hits; further: nearly all actives have a fitted effect of over 70% in size
Target sequence (P83916 whole entry, looked up): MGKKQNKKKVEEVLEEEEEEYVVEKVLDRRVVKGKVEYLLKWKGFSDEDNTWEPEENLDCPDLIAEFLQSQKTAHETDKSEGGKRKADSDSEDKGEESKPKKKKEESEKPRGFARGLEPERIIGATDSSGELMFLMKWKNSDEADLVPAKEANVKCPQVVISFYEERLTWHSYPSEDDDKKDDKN
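AlphaScreen: HP1-beta (50 nM) preformed 30 min with biotin-H3(1-18)K9me3 peptide (50 nM) in PBS pH 7.4, 0.01% Tween-20. Compound added for 30 min at RT, then streptavidin donor/nickel chelate acceptor beads (10 ug/mL) for 30 min.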
BAZ2B inh: inhibitors of human BAZ2B bromodomain | Q9UIF8 | AlphaScreen BAZ2B-H3K14Ac peptide displacement | Potency, µM (highest dose often 114 µM), inactives show top-dose activity change, negative = inhibition, hits mostly inhibitors | 360,000 compounds, 4.4% hits; further: on the % scale 0 is the no-effect control and ±100 the full control effect; nearly all actives have a fitted effect of over 60% in size
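Inhibition is scored as reduced AlphaScreen emission. The BAZ2B/b-H3(5-23)K14Ac complex (50 nM each) in PBS pH 7.4, 0.01% Tween-20 meets compound (up to 110 uM) for 30 min at RT before bead addition.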
PLK1 PBD block: inhibitors of human PLK1 polo-box domain binding; P53350; Plk1 PBD binding of FITC phosphopeptide, fluorescence polarization; Potency, µM, inactives show max response, negative = inhibition, most hits filed as inhibitors; 360,000 compounds, 2.8% hits; AID 720504; further: series mostly up to about 57 µM; on the % scale 0 is the no-effect control and ±100 the full control effect; nearly all actives have a fitted effect of over 65% in size
JMJD2A Tudor: inhibitors of human JMJD2A Tudor domain | O75164 | Potency, µM (top dose mostly 114 µM), for inactives: at the highest dose activity change, negative = inhibition, hits mostly inhibitors | 390,000 compounds, 4.4% hits | AlphaScreen JMJD2A-Tudor / H3K4me3 peptide binding; further: on the % scale 0 is the no-effect control and ±100 the full control effect; nearly all actives have a fitted effect of over 50% in size
* hit, by the source's call; [ ] = remark or other dose. The call rests on the fitted dose curve; in most records, active means well fitted curve in the direction sought with a large enough effect; inconclusive means small, poorly fitted or top-dose-only effect, or another doubt; inactive means no such curve, though single readings can be large; an effect the other way counts as inactive or inconclusive. Potency means the concentration at half of the fitted maximal effect.

Cc1ccc(C(C)C)cc1S(=O)(=O)NCc1ccccn1 was read as Sfp PPTase inh 1%, G9a inh 17%, HP1b chromo inh 21%, BAZ2B inh 6%, PLK1 PBD block 5% and JMJD2A Tudor 7%.
Screening COc1ccc2c(c1)nc(SCC(=O)c1ccc(Br)s1)n2C returned Sfp PPTase inh 56µM*, G9a inh 40µM*, HP1b chromo inh -11%, BAZ2B inh inconclusive, PLK1 PBD block inconclusive and JMJD2A Tudor 56µM*.
`CSCCC(NC(=O)c1ccccc1Br)C(=O)NNC(=O)c1ccco1` (centres undefined) gave G9a inh 14%[59 µM], HP1b chromo inh 32%, BAZ2B inh 10%, PLK1 PBD block -16% and JMJD2A Tudor -3%.
`O=C(C1=C(O)C(=O)N(CC2CCCO2)C1c1ccccc1F)c1ccco1` (centres undefined) gave Sfp PPTase inh 5%, G9a inh 40µM*, HP1b chromo inh 12%, BAZ2B inh -11%, PLK1 PBD block -8% and JMJD2A Tudor -17%.
Nc1c(Cl)ncnc1N/N=C/c1ccccn1 was read as Sfp PPTase inh -7%, G9a inh inconclusive, HP1b chromo inh -19%, BAZ2B inh 5.6µM*, PLK1 PBD block -11% and JMJD2A Tudor 28µM*.
For CC(C)C(=O)NCC(c1ccc2c(c1)OCO2)N1CCN(c2ccccc2)CC1 (centres undefined) the results were G9a inh 4%[59 µM], HP1b chromo inh 6%[57 µM], BAZ2B inh -14% and JMJD2A Tudor -17%.
Screening CCOc1cccc(NC(=O)C(Cc2cccs2)c2nn[nH]n2)c1 (centres undefined) returned Sfp PPTase inh inconclusive, G9a inh 56µM*, HP1b chromo inh 12%, BAZ2B inh inconclusive, PLK1 PBD block -7% and JMJD2A Tudor -1%.
`O=C(NC(c1ccc(Cl)cc1)c1c(O)ccc2ccccc12)c1ccccc1` (centres undefined) gave Sfp PPTase inh 21%, G9a inh -17%[59 µM], HP1b chromo inh -6%, BAZ2B inh -22%, PLK1 PBD block -4% and JMJD2A Tudor -27%.
C#CC1(O)CCC2C3CCc4cc(O)cc(C)c4C3CCC21C (centres undefined) was read as HP1b chromo inh 1%, PLK1 PBD block -3% and JMJD2A Tudor -24%.
`Oc1ccc(-c2cn3ccccc3n2)cc1O` gave Sfp PPTase inh inconclusive, G9a inh 2µM*, HP1b chromo inh inconclusive, BAZ2B inh 79µM*, PLK1 PBD block -1% and JMJD2A Tudor 25µM*.
Cc1sc(N)c(C(=O)c2ccccc2)c1C was read as Sfp PPTase inh 16µM*, HP1b chromo inh -23%, BAZ2B inh inconclusive, PLK1 PBD block 3.8µM* and JMJD2A Tudor -5%[11.4 µM].
Cn1cnc([N+](=O)[O-])c1Oc1cccc2ccccc12 was read as Sfp PPTase inh -17%, G9a inh -17%, HP1b chromo inh 36%, BAZ2B inh -4%, PLK1 PBD block -13% and JMJD2A Tudor -19%.
Screening Cc1cccc(OCC(=O)N(C)CC(=O)Nc2cccc(F)c2)c1C returned G9a inh 15%[12.7 µM], HP1b chromo inh 25%, BAZ2B inh 4%, PLK1 PBD block -9% and JMJD2A Tudor -11%.
Screening Cc1ccc2nc(-c3ccc(C)o3)c(Nc3ccc4c(c3)OCO4)n2c1 returned HP1b chromo inh 19% and JMJD2A Tudor -26%.
Screening CCN1CCN(c2ccc(S(=O)(=O)N3CCCCC3)cc2NC(=O)COc2ccc(Cl)cc2)CC1 returned G9a inh 5µM*, HP1b chromo inh -19%, BAZ2B inh inconclusive, PLK1 PBD block 6% and JMJD2A Tudor inconclusive.
Screening Cc1cc2c(s1)c1cnn(Cc3ccc(-c4ccccc4)cc3)c(=O)c1n2C returned JMJD2A Tudor -15%.
COC(=O)COc1ccc(-c2nccc(-c3ccc(Br)cc3)n2)cc1 was read as Sfp PPTase inh 17%, G9a inh 6%, HP1b chromo inh 10%, BAZ2B inh 4%, PLK1 PBD block 9.5µM* and JMJD2A Tudor 16µM*.
For O=C(Nc1cccs1)N1CCN(c2ncccn2)CC1 the results were Sfp PPTase inh -23%, G9a inh 40µM*, HP1b chromo inh 27%, BAZ2B inh -6%, PLK1 PBD block inconclusive and JMJD2A Tudor -10%.
Screening COc1cc(OC)c(NC(=O)CCNC(=O)Cn2cnc3ccccc3c2=O)cc1Cl returned Sfp PPTase inh 2%, G9a inh -11%[2.33 µM], HP1b chromo inh -20%, BAZ2B inh 7%, PLK1 PBD block 13µM* and JMJD2A Tudor -33%[11.4 µM].
`Cc1nc(SCC(=O)NCc2ccccc2)c2oc3ccccc3c2n1` gave Sfp PPTase inh -1%, G9a inh -3%[59 µM], HP1b chromo inh 10%, BAZ2B inh 2%, PLK1 PBD block -9% and JMJD2A Tudor -10%.
`CCN(CC)CCCn1c2c(c(SCC(=O)Nc3cccc(C)c3C)nc1=O)CCC2` gave G9a inh inconclusive, HP1b chromo inh 22%, BAZ2B inh 14%, PLK1 PBD block -6% and JMJD2A Tudor -12%.
For CC(C)CO/N=C1/C[C@@H](O)[C@@H](O)[C@@H]2[C@@H]3C(=O)N(c4cccc(Oc5ccccc5)c4)C(=O)[C@H]3CC[C@@H]12 the results were Sfp PPTase inh 16%.
`COc1ccc(N=C2S/C(=C\c3ccc(N4CCOCC4)o3)C(=O)N2CCc2c[nH]c3ccccc23)cc1` gave Sfp PPTase inh 4µM*, G9a inh inconclusive and BAZ2B inh 40µM*.
`CCOC1(OCC)N=C(N)C2(C#N)C(c3cccc(C)c3)C12C#N` (centres undefined) gave Sfp PPTase inh 10%, G9a inh 40µM*, HP1b chromo inh 57%, BAZ2B inh 1%[57.1 µM], PLK1 PBD block -1% and JMJD2A Tudor 18%.
For CCCCn1c(-c2c(Cl)c(C)nn2C)n[nH]c1=S the results were Sfp PPTase inh -9%, G9a inh 8.9µM*, HP1b chromo inh -15%, BAZ2B inh -22%, PLK1 PBD block inconclusive and JMJD2A Tudor 13µM*.
O=C(Cn1nc(Cl)nc1Cl)c1ccccc1 was read as Sfp PPTase inh 14%, G9a inh 13%, HP1b chromo inh 24%, BAZ2B inh -5%, PLK1 PBD block 17µM* and JMJD2A Tudor inconclusive.

Compound activity deposited in PubChem by National Center for Advancing Translational Sciences (NCATS).
